# Values joined by “and” are separate entries in the source; they are usually repeats but may differ in a detail not shown here. Equal entries are not always repeated. Results filed as inconclusive are left out. The source holds several records for some structures; these can differ, active in one and inactive in another. Active and inactive are the calls of the source. How the source made its calls: active means hit-call score of the fitted dose curve at least 0.9, where 1 is the maximum; inconclusive means response in the unintended direction; inactive means score below 0.9.
# Tests used:
# [1] = molecular target: rat Mineralocorticoid Receptor (MR), Nr3c2 (gene 25672) (UniProt P22199); test: NVS_NR_rMR: NovaScreen (NVS) Nuclear Receptor Binding Assay for rat Mineralocorticoid Receptor (MR) (AID 2283355)
# Outline: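 Adrenalectomized rat brain supernatant was dosed with test chemical, then radioligand binding was measured by scintillation counting at 24 h. Initial testing ran in duplicate at 25 uM, followed by concentration series for actives.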
# [2] = molecular target: Retinoic acid receptor alpha (Homo sapiens) (UniProt P10276); test: NVS_NR_hRAR_Antagonist: NovaScreen (NVS) Nuclear Receptor Binding Assay for human Retinoic Acid Alpha Receptor Antagonism (RAR) (AID 2283358)
# Outline: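 TR-FRET, cell-free, antagonist format; 2 h incubation after dosing; DMSO = baseline; signal loss fitted; 25 uM duplicate primary, then conc. series.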
# [3] = molecular target: rat Androgen Receptor (AR), Ar (gene 24208) (UniProt P15207); test: NVS_NR_rAR: NovaScreen (NVS) Nuclear Receptor Binding Assay for rat Androgen Receptor (AR) (AID 2283366)
# Outline: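 Cell-free radioligand binding on extracts of prostate from testosterone-pretreated rats, read by filter-based scintillation counting 18 h after dosing. Loss of bound signal fitted positively versus DMSO; primary screen in duplicate at 25 uM, actives followed up in concentration series.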
# [4] = molecular target: Retinoic acid receptor alpha (Homo sapiens) (UniProt P10276); test: NVS_NR_hRARa_Agonist: NovaScreen (NVS) Nuclear Receptor Binding Assay for human Retinoic Acid Alpha Receptor Agonism (RAR) (AID 2283361)
# Outline: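 Readout is time-resolved fluorescence resonance energy transfer after a 2 h exposure of cell-free extracted receptor protein. Initial testing used 25 uM in duplicate, with concentration-response follow-up for active chemicals.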
# [5] = molecular target: human Dopamine Transporter (DAT), SLC6A3 (gene 6531) (UniProt Q01959); test: NVS_TR_hDAT: NovaScreen (NVS) Transporter Assay for human Dopamine Transporter (DAT) (AID 2283374);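 further: activity means loss of bound radioligand signal relative to DMSO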
# Outline: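 Test chemicals were first screened in duplicate at 25 uM, with actives retested as concentration series. Displacement of a specific radioligand from cell-free human dopamine transporter was measured after 1 h by filtration and scintillation counting.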
# [6] = molecular target: human Norepinephrine Transporter (NET), SLC6A2 (gene 6530) (UniProt P23975); test: NVS_TR_hNET: NovaScreen (NVS) Transporter Assay for human Norepinephrine Transporter (NET) (AID 2283377);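 further: cell-free membrane protein extracted from CHO cells expressing human NET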;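 on AC50: displacement of radioligand from human NET seen as loss of scintillation signal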
# Outline: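 Scintillation counts of filter-retained radioligand served as the readout, taken 1 h post-dosing in a cell-free CHO-derived system. Test chemicals ran first at 25 uM in duplicate; confirmed hits were retested across concentrations.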
# [7] = molecular target: T1, Estrogen receptor (Homo sapiens) + Estrogen receptor beta (Homo sapiens) (UniProt P03372+Q92731); test: OT_ER_ERaERb_1440: Odyssey Thera (OT) 24-hour HEK293T Protein-Complementation Assay for Estrogen Receptor-alpha/-beta Homodimer (AID 2283356);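 further: heteromer of ER alpha and ER beta binding domains; hits raise reporter fluorescence and both agonists and antagonists give an increase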
# Outline: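 Heterodimerisation of ERα (aa 310-547) and ERβ (aa 263-489) ligand binding domains was tracked as fluorescence gain in stably transfected HEK293T cells following 24 h dosing, normalised to DMSO controls.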
# [8] = molecular target: Estrogen receptor beta (Homo sapiens) (UniProt Q92731); test: OT_ER_ERbERb_0480: Odyssey Thera (OT) 8-hour HEK293T Protein-Complementation Assay for Estrogen Receptor-beta/-beta Homodimer (AID 2283357);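 further: active means signal gain over DMSO baseline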
# Outline: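 Cells (HEK293T, stable ER-beta LBD PCA pair) are treated 8 hours, fixed and Draq5-stained; signal is fluorescence intensity increase relative to vehicle, fitted in the gain direction.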
# [9] = molecular target: human Peroxisome Proliferator-activated Receptor alpha (PPARa), PPARA (gene 5465) (UniProt Q07869); test: NVS_NR_hPPARa: NovaScreen (NVS) Nuclear Receptor Binding Assay for human Peroxisome Proliferator-activated Receptor alpha (PPARa) (AID 2283359);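 further: activity means loss of TR-FRET signal versus DMSO baseline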
# Outline: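 Chemicals were first screened in duplicate at 25 uM, and active ones were retested across concentration series. Binding was monitored by TR-FRET one hour after dosing, with decreased signal against DMSO counted as activity.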
# [10] = molecular target: Peroxisome proliferator-activated receptor gamma (Homo sapiens) (UniProt P37231); test: NVS_NR_hPPARg: NovaScreen (NVS) Nuclear Receptor Binding Assay for human Peroxisome Proliferator-activated Receptor gamma (PPARg) (AID 2283370)
# Outline: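 Fluorescence polarization measures competitive binding to extracted PPARg in a cell-free format. Reading is taken at 2 h; activity is signal loss relative to DMSO. Screening at 25 uM in duplicate preceded confirmatory dose series.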
# [11] = molecular target: rat Serotonin Transporter (SERT), Slc6a4 (gene 25553) (UniProt P31652); test: NVS_TR_rSERT: NovaScreen (NVS) Transporter Assay for rat Serotonin Transporter (SERT) (AID 2283375)
# Outline: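 Steps: rat forebrain membranes dosed with chemical (25 uM duplicate primary; concentration series for actives); 1 h incubation; labelled ligand bound, filtered, counted by scintillation. Activity scored as signal loss vs DMSO.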
# [12] = molecular target: Glucocorticoid receptor (Homo sapiens) (UniProt P04150); test: NVS_NR_hGR: NovaScreen (NVS) Nuclear Receptor Binding Assay for human Glucocorticoid Receptor (GR) (AID 2283363);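 on AC50: activity is loss of specific radioligand binding signal relative to DMSO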
# Outline: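 Competitive displacement of a labelled ligand was measured on cell-free receptor preparations after 16 h exposure. Initial testing used 25 uM in duplicate with plate controls; confirmed actives went into concentration series.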
# [13] = molecular target: Nuclear receptor subfamily 1 group I member 2 (Homo sapiens) (UniProt O75469); test: NVS_NR_hPXR: NovaScreen (NVS) Nuclear Receptor Binding Assay for human Pregnane X Receptor (PXR) (AID 2283365);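 further: a drop in FRET signal versus DMSO baseline means the compound binds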
# Outline: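 Binding was measured by time-resolved fluorescence resonance energy transfer after a 2 h exposure of extracted human PXR protein without cells. Compounds were first tested at 25 uM in duplicate, with concentration series for actives; DMSO defined baseline.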
# [14] = molecular target: Androgen Receptor/SRC-1 Co-activator, AR (gene 367) (UniProt P10275); test: OT_AR_ARSRC1_0960: Odyssey Thera (OT) 16-hour HEK293T Protein-Complementation Assay for Androgen Receptor/SRC-1 Co-activator (AID 2283353);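 further: actives raise the signal above DMSO so potency reflects increased AR and SRC-1 complex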
# Outline: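 Split-Venus PCA, AR/SRC-1 fusions, stable HEK293T; 16 h compound exposure; imaged at 488 and 635 nm; N/C ratio (488 nm channel), min 400 cells/image; positive-direction fit, DMSO baseline.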
# [15] = molecular target: Androgen Receptor/SRC-1 Co-activator, AR (gene 367) (UniProt P10275); test: OT_AR_ARSRC1_0480: Odyssey Thera (OT) 8-hour HEK293T Protein-Complementation Assay for Androgen Receptor/SRC-1 Co-activator (AID 2283354);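 further: hits raise the complementation signal above DMSO so AC50 marks enhancers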
# Outline: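 Measures AR/SRC-1 binding by Venus YFP fragment complementation in HEK293T stable lines at 8 h post-dose. Imaging quantifies the 488nm nucleus/cytoplasm ratio in ≥400 cells; DMSO defines baseline.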
# [16] = system: guinea pig Dopamine Transporter (DAT), gene 100714898; test: NVS_TR_gDAT: NovaScreen (NVS) Transporter Assay for guinea pig Dopamine Transporter (DAT) (AID 2283369);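 further: active compounds lower bound radioligand signal relative to DMSO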
# Outline: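 Test chemicals were incubated 2 h with guinea pig striatal membranes and a radioligand; bound label was separated by filtration and counted. Screening ran at 25 uM, followed by concentration-response testing to a 50 uM maximum.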
# PGR (gene 5241) = PGR (gene 5241) (UniProt P06401); test: NVS_NR_hPR: NovaScreen (NVS) Nuclear Receptor Binding Assay for human Progestron Receptor (PR) (AID 2283360);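 further: active means loss of bound radioligand signal versus DMSO baseline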
# Outline: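 Competitive displacement of a labelled radioligand from T47D-derived receptor protein is measured in a cell-free format. Initial testing uses 25 uM in duplicate, with positive and negative controls on every plate.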
# [17] = molecular target: T1, Estrogen receptor (Homo sapiens) + Estrogen receptor beta (Homo sapiens); test: OT_ER_ERaERb_0480: Odyssey Thera (OT) 8-hour HEK293T Protein-Complementation Assay for Estrogen Receptor-alpha/-beta Heterodimer (AID 2283352)
# Outline: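 Increase in mean fluorescence intensity, measured by laser scanning plate cytometry, reported ER-alpha/ER-beta LBD complementation in HEK293T cells after 8 h chemical exposure. DMSO served as baseline; basal signal is low, punctate and cytoplasmic.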
# [18] = molecular target: guinea pig Sigma Receptor, Non-selective Binding, SIGMAR1 (gene 100135589) (UniProt Q60492); test: NVS_OR_gSIGMA_NonSelective: NovaScreen (NVS) Nuclear Receptor Binding Assay for guinea pig Sigma Receptor, Non-selective Binding (AID 2283367)
# Outline: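 gp brain membr., radioligand displacement, 1 h, filtration + scint. counting; DMSO = baseline; 25 uM x2 primary, conc.-response confirm.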
# Chain of human Dopamine Transporter (DAT), SLC6A3 (gene 6531) (Q01959 whole entry, looked up): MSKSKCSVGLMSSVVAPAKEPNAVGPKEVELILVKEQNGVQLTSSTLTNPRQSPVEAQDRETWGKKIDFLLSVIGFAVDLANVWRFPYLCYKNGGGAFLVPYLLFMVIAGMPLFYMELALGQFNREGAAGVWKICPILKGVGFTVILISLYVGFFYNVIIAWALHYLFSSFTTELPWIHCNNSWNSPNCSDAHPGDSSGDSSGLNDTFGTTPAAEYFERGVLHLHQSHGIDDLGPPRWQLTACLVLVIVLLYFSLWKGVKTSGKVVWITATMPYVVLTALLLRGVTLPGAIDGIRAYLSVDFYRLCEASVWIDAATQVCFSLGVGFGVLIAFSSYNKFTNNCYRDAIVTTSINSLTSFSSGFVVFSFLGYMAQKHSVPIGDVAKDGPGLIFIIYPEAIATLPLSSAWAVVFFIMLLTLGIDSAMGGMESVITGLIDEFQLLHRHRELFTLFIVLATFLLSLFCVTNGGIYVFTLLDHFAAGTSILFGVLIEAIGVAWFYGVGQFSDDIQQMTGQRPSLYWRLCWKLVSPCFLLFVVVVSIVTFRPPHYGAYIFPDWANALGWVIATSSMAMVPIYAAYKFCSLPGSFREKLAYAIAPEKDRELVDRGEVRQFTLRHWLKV
# Chain of human Norepinephrine Transporter (NET), SLC6A2 (gene 6530) (P23975 whole entry, looked up): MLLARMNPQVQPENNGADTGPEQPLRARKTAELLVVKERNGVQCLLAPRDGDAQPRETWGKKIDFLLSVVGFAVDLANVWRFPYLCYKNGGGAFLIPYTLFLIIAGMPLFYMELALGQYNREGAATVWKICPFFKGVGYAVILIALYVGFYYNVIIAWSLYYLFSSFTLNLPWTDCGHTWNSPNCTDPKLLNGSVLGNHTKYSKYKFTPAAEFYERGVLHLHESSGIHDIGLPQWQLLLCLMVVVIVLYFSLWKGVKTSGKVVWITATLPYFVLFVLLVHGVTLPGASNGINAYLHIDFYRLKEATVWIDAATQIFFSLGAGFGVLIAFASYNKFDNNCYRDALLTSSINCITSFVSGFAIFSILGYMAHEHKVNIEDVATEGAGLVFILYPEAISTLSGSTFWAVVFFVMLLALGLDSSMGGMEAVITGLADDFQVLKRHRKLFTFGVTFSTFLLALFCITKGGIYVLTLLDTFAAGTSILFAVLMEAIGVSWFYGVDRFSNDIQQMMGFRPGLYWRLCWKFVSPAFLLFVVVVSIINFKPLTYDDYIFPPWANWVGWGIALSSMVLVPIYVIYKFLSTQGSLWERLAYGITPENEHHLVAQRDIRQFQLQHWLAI
# Chain of Nuclear receptor subfamily 1 group I member 2 (Homo sapiens) (O75469 whole entry, looked up): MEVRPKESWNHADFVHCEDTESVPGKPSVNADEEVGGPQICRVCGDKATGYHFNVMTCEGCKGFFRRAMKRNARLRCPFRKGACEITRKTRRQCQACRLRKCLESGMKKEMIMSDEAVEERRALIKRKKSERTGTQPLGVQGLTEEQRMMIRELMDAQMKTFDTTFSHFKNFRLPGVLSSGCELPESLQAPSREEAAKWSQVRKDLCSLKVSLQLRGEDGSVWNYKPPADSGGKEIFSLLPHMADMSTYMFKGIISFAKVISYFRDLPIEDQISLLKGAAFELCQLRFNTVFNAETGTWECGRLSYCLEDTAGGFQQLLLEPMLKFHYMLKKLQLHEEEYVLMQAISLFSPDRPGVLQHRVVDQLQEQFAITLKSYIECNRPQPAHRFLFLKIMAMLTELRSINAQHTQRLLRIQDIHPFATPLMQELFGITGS
# Chain of Estrogen receptor beta (Homo sapiens) (Q92731 whole entry, looked up, the tested form may be a part): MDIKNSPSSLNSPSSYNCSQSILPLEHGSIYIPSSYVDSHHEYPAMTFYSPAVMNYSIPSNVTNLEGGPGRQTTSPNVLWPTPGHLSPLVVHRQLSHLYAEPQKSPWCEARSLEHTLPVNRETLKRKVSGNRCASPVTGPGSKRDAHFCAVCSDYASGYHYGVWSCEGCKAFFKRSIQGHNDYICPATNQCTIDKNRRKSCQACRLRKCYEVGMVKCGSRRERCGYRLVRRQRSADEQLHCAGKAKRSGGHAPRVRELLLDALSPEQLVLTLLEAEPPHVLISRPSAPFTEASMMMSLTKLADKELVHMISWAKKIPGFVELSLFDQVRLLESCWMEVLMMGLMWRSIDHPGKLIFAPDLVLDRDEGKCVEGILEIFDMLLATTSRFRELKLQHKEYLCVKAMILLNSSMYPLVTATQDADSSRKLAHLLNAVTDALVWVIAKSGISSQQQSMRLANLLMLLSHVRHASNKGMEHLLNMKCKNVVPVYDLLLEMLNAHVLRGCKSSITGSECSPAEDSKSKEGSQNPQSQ
# Chain of Peroxisome proliferator-activated receptor gamma (Homo sapiens) (P37231 whole entry, looked up): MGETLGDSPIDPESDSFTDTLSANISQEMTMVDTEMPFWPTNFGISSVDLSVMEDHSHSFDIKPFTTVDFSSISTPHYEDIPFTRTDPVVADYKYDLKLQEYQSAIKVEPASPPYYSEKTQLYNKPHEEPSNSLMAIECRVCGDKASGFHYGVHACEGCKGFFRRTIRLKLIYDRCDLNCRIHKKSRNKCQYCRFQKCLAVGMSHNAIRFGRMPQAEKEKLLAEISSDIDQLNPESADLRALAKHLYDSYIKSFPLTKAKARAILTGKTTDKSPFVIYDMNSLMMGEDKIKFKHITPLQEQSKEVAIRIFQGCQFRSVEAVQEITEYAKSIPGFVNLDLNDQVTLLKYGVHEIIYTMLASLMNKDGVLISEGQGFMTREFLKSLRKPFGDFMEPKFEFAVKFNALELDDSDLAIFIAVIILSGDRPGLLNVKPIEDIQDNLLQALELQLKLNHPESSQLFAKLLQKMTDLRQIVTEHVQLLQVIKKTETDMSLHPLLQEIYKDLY
# Chain of Retinoic acid receptor alpha (Homo sapiens) (P10276 whole entry, looked up): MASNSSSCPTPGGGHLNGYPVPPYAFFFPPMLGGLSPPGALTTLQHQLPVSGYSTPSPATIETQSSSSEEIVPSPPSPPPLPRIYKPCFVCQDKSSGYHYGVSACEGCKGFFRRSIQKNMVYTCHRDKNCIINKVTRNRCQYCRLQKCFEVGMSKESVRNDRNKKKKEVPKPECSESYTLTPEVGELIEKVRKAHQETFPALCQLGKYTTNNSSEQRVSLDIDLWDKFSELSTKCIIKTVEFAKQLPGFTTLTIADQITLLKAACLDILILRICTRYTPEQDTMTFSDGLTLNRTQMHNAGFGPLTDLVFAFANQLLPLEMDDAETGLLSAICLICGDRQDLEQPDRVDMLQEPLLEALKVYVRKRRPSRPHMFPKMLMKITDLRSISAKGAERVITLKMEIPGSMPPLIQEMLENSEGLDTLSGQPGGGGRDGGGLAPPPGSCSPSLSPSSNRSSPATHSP
# Chain of rat Mineralocorticoid Receptor (MR), Nr3c2 (gene 25672) (P22199 whole entry, looked up): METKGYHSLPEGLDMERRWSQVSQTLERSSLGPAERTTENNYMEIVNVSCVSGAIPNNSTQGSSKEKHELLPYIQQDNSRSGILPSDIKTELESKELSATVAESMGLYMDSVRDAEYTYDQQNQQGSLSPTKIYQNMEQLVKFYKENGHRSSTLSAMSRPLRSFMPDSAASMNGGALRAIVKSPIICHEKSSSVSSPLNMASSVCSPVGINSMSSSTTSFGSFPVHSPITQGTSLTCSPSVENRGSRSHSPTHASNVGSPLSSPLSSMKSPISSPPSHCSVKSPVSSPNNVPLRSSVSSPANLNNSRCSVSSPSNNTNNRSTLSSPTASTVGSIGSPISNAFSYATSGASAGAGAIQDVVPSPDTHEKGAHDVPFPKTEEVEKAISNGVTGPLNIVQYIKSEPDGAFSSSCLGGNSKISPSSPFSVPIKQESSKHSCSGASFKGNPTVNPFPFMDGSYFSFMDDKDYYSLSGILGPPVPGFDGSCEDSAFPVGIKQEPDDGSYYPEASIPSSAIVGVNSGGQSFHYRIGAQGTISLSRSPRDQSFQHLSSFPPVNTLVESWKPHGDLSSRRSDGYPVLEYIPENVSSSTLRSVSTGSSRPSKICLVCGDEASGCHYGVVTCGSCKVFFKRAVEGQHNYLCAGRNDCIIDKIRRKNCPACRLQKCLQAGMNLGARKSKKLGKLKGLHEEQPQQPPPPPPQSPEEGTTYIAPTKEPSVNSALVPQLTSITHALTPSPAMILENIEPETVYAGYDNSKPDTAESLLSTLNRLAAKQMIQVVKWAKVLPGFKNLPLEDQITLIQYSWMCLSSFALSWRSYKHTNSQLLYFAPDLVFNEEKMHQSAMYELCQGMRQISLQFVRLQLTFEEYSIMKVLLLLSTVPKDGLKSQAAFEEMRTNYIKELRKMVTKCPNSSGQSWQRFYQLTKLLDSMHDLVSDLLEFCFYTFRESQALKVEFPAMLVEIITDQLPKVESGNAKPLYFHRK
# Chain of Glucocorticoid receptor (Homo sapiens) (P04150 whole entry, looked up): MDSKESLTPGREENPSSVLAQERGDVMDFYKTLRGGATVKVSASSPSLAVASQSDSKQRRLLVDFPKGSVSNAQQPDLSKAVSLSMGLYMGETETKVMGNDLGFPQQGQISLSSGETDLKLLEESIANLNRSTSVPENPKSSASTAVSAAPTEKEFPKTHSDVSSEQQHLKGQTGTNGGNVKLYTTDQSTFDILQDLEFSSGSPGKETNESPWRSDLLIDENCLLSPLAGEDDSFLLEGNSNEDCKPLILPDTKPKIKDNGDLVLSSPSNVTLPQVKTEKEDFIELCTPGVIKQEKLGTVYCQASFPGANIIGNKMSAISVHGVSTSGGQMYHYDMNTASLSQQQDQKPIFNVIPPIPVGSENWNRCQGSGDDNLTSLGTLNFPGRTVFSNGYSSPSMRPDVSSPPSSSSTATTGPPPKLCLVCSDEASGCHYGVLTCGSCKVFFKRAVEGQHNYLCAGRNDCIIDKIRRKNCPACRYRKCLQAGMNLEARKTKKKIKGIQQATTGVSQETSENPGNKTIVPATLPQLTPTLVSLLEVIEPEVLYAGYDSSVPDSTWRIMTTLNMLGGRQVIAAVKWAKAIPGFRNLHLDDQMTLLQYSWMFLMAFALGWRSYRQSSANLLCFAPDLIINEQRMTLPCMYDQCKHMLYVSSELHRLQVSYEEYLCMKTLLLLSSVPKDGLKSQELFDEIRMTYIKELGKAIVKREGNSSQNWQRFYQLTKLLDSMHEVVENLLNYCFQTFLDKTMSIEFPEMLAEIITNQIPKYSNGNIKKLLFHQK
structure (smiles),measurement,setting,value
CCCCCCCOC(=O)CCC,outcome,[1],inactive
CCCCCCCCCCCCCOP(=O)(O)O,outcome,[2],inactive
Oc1ccc(Cl)cc1Cc1cc(Cl)ccc1O,outcome,[2],inactive
same,AC50,[3],1.42 µM (active)
CN(C)c1ccc(C(=N)c2ccc(N(C)C)cc2)cc1,AC50,[4],14.1 µM (active)
O=S(=O)(O)c1ccccc1C=Cc1ccc(-c2ccc(C=Cc3ccccc3S(=O)(=O)O)cc2)cc1,AC50,[4],12.1 µM (active)
CCCCC/C=C\C/C=C\CCCCCCCC(=O)OC,outcome,[5],inactive
same,AC50,[6],25 µM (active)
O=C1C(N(CO)C(=O)NCO)N(CO)C(=O)N1CO (stereo unspecified),outcome,[7],inactive
same,outcome,[8],inactive
CCCCCCCC/C=C\CCCCCCCC(=O)O,outcome,[8],inactive
same,AC50,[9],8.82 µM (active)
same,AC50,[10],25 µM (active)
CC(C)(c1cc(Br)c(OCCO)c(Br)c1)c1cc(Br)c(OCCO)c(Br)c1,outcome,[1],inactive
same,AC50,[11],2.88 µM (active)
O=C(Nc1ccccc1SSc1ccccc1NC(=O)c1ccccc1)c1ccccc1,AC50,[12],11.3 µM (active)
same,outcome,[6],inactive
C1CN(SSN2CCOCC2)CCO1,outcome,[13],inactive
same,outcome,[10],inactive
CCCCCCCCO[C@@H]1O[C@H](CO)[C@@H](O)[C@H](O)[C@H]1O,outcome,[7],inactive
same,outcome,[8],inactive
same,AC50,[10],36.5 µM (active)
NC(=O)c1ccccc1O,outcome,[7],inactive
same,outcome,[8],inactive
CC(CC=O)CCCC(C)(C)O (stereo unspecified),outcome,[14],inactive
same,outcome,[15],inactive
CCCCC/C=C\CCC=O,outcome,[14],inactive
same,outcome,[15],inactive
same,outcome,[10],inactive
c1ccc2c(c1)ccc1ncccc12,AC50,[16],34.7 µM (active)
same,AC50,[5],16.4 µM (active)
same,AC50,[6],7.22 µM (active)
CC(C)c1ccc2c(C(C)C)cc(C(C)C)c(S(=O)(=O)O)c2c1,outcome,[14],inactive
same,outcome,[15],inactive
same,AC50,[2],12.9 µM (active)
same,AC50,[9],7.37 µM (active)
same,AC50,[12],10.9 µM (active)
same,AC50,[13],0.393 µM (active)
same,AC50,[3],7.33 µM (active)
same,AC50,[10],4.01 µM (active)
c1ccc2c(c1)ccc1cc3c(ccc4ccccc43)cc12,outcome,[12],inactive
CO[Si](CCC1CCC2OC2C1)(OC)OC (stereo unspecified),outcome,PGR (gene 5241),inactive
CCCCC(CC)CCC(CC(C)C)OS(=O)(=O)O (stereo unspecified),outcome,[17],inactive
same,outcome,[7],inactive
same,outcome,[2],inactive
same,AC50,[13],2.49 µM (active)
same,AC50,[10],8.17 µM (active) and 6.89 µM (active)
C#CC1(O)CC[C@H]2[C@@H]3CCC4=CCCC[C@@H]4[C@H]3CC[C@@]21C (stereo partly specified),outcome,[1],inactive
same,AC50,PGR (gene 5241),39.6 µM (active)
same,AC50,[12],5.07 µM (active)
CCCCCCCC[N+](C)(CCCCCCCC)CCCCCCCC,outcome,[17],inactive
same,AC50,[9],6.9 µM (active)
same,AC50,[4],4.37 µM (active)
same,outcome,[12],inactive
CCO[Si](C)(OCC)OCC,outcome,[7],inactive
same,outcome,[8],inactive
CN(C)c1ccc(N=Nc2ccccc2C(=O)O)cc1,outcome,[7],inactive
same,outcome,[8],inactive
Cc1cc(C)c(C)cc1C,outcome,[9],inactive
Cc1ccc(C(C)(C)C)cc1,outcome,[9],inactive
CCCCCCCC/C=C\CCCCCCCC(=O)OCCO,outcome,[7],inactive
same,outcome,[8],inactive
same,outcome,[2],inactive
same,AC50,[9],12.5 µM (active)
same,outcome,[13],inactive
same,outcome,[10],inactive
CC(C)C1=CC2=CC[C@@H]3[C@](C)(CCC[C@@]3(C)C(=O)O)[C@H]2CC1,AC50,[13],16 µM (active)
same,outcome,[10],inactive
CC(C)(C)c1n[nH]c(=O)n(N)c1=O,AC50,PGR (gene 5241),0.131 µM (active)
CC(C)=CC1CC(C)CCO1 (stereo unspecified),outcome,[5],inactive
CCCCCCCCCCCCCCCC[N+](C)(C)CC,AC50,[12],2.81 µM (active)
same,AC50,[18],1.23 µM (active)
same,AC50,[5],1.82 µM (active)
same,AC50,[6],2.32 µM (active)
CCN(CCC#N)c1ccc(N=Nc2c(Cl)cc([N+](=O)[O-])cc2Cl)cc1,AC50,[2],6.24 µM (active)
same,AC50,[12],25 µM (active)
same,AC50,[13],0.433 µM (active)
same,AC50,[10],13.4 µM (active)
COc1ccc2nc(N)sc2c1,outcome,[16],inactive
same,AC50,[6],9.9 µM (active)
S=C(NC1CCCCC1)NC1CCCCC1,AC50,[18],5.93 µM (active)
OCCCS,outcome,PGR (gene 5241),inactive
CCCCCCCCCCOS(=O)(=O)O,AC50,[10],15.6 µM (active)
same,outcome,[10],inactive
CC(=O)OC(C)C,outcome,[7],inactive
same,outcome,[8],inactive
same,outcome,[13],inactive
same,outcome,[10],inactive
NC(=O)N=NC(N)=O,outcome,[7],inactive
same,outcome,[8],inactive
CCOC(=O)CC,outcome,[7],inactive
same,outcome,[8],inactive
O=C(C(Cl)Cl)N1CCOC12CCCCC2,outcome,[7],inactive
same,outcome,[8],inactive
same,outcome,[10],inactive
O=[N+]([O-])c1ccc(CO)cc1,outcome,[6],inactive

# Reference: PubChem BioAssay (EPA / NIEHS)
